PubChem BioAssay (NCI)
Several values for one entry are separate records, joined by “and”; a condition that tells them apart may be missing. Equal entries are not always repeated. Compounds without any hit were thinned out: in the full panel of roughly 83,000, 20% have a hit.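 Method: cells in 96-well plates; compound added at one concentration; 48 h incubation; percent growth measured; values under 10 scored active.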 Activity calls are given as the source filed them.

Test system: MDA-MB-468 breast
Test: NCI-60 one-dose screen, 48 h (100 = growth as untreated, 0 = no growth, -100 = all killed)
Conditions: 10 µM unless noted

Compound | growth
Brc1ccc2[nH]cc(-c3nonc3-c3c[nH]c4ccccc34)c2c1 | 62.9% (inactive)
Cc1ccccc1NS(=O)(=O)c1cccc(C(=O)Nc2ccc(Br)cc2)c1 | -2.56% [25 µM] (active)
COc1ccc2c(O)c(/C=C3\N=Nc4nc(C)ccc43)oc2c1CC1CCNCC1 | 0.98% (active)
COc1cc2c3c(n(C4CCNCC4)c(=O)c2cc1OC)-c1cc2c(cc1C3=O)OCO2 | -81% (active)
CCOc1ccccc1NC(=O)CCl | 79.4% (inactive)
CCOC(=O)CCCCCCCCC(=O)OCC | 104% (inactive)
O=C1CCC(=O)N1C1CCCCC1 | 97% (inactive)
Cc1occc1-c1nc2s/c(=C/c3ccc(-c4cc(C(F)(F)F)ccc4Cl)o3)c(=O)n2n1 | 108% (inactive)
O=C(CCCCCCSc1nc(-c2ccccc2)cc(-c2ccccc2)n1)NO | 43.2% (inactive)
C=C1C(=O)O[C@@H]2[C@@H]3O[C@@](C)(CC/C=C(\C)CCC[C@@H]2C)[C@H](O)C[C@@H]13 | -24.9% (active)
C[C@]12CC[C@@H]3c4ccc(O)cc4CC[C@H]3[C@@H]1CC[C@@H]2NS(=O)(=O)c1cccc(Br)c1 | 53.8% (inactive)
O=C1[C@H]2Cc3c([nH]c4ccccc34)[C@H](c3ccc(Cl)cc3)N2C(=O)CN1C1CCN(CC2CCCCC2)CC1 | 62.7% (inactive)
O=C1C(=O)N(CCCCn2cc(-c3ccccc3)nn2)c2ccccc21 | 125% (inactive)
CC[C@]12C=CCN3CC[C@@]4(c5ccc(OC)cc5N(C)[C@H]4[C@@](O)(C(=O)OC)[C@@H]1OC(=O)CCCN1CCOCC1)[C@@H]32 | 108% (inactive)
COc1cc2oc3cc(=O)cc4oc(-c5ccccc5)cc(c2c2c1CCC(c1ccccc1)O2)c43 (stereo not given) | 61.8% (inactive)
CN(C[C@H]1Cc2c(cccc2N2CCN(c3ncccn3)CC2)CN1)[C@H]1CCCc2cccnc21 | 37.6% (inactive)
COc1cc(C2CC(=O)Nc3c2c(C)nn3-c2nc3ccccc3[nH]2)cc(OC)c1O (stereo not given) | 18.5% (inactive)
N#CCCCCCn1c2ccccc2c2c3c(c4c5ccccc5[nH]c4c21)C(=O)N(O)C3=O | -32% (active)
NC(=O)NS(=O)(=O)c1ccc(N2N=C(C(F)(F)F)CC2c2cc(C(F)(F)F)cc(C(F)(F)F)c2)cc1 (stereo not given) | 70.1% (inactive)
CSc1ncccc1C(=O)OCC(=O)Nc1oc(C)c2c(C)n[nH]c(=O)c12 | 98% (inactive)

Compound | growth
CCOc1nc(-c2ccccc2)cc2c(O)c(C(=O)N/N=C/c3ccccc3)[nH]c(=O)c12 | 105% (inactive)
Clc1ccc(-c2nc3ccc(/C(=N\N=C\c4ccccc4)c4ccccc4)cc3[nH]2)cc1 | 79.1% (inactive)
CSc1nn(-c2ccccc2)c2ncnc(Oc3ccc(C)cc3)c12 | 93.2% (inactive)
Cc1nc2ccc(C(=O)NCc3cc(C(=O)O)c(C)o3)cc2nc1C | 98.7% (inactive)
CCCCCCOc1ccc(/C=N/NC(N)=S)cc1 | 66.9% (inactive)
CCn1c(SC)nnc1-c1cc2c([nH]c3ccccc32)c(-c2cccc(O)c2)n1 | -12.6% (active)
COc1ccc(/C=C/C(=O)c2ccc([N+](=O)[O-])cc2)cc1 | 94.4% (inactive)
COc1ccccc1/C=C1\Oc2ccc(O)c(O)c2C1=O | 101% (inactive)
Cc1cccc2c3c(sc12)C(c1ccc(Cl)cc1)C(C#N)=C(/N=C/c1ccc(Cl)cc1)O3 (stereo not given) | 10.9% (inactive)
COc1cccc(NC(=O)Cn2cc3c(=O)oc4ccccc4c3n2)c1 | 101% (inactive)
COc1ccc(Nc2nnc(SCc3ccccc3F)s2)cc1 | 55.9% (inactive)
CCOC(=O)c1cc(C(=O)c2ccc(OC)c(OC)c2)n2ccc(/C=C/c3cc[n+](CC(=O)c4ccc(OC)c(OC)c4)cc3)cc12 | 71.9% (inactive)
COC(=O)[C@H](Cc1cn(C)cn1)NC(=O)[C@H](C)NC(=O)Nc1cc(C(F)(F)F)cc(C(F)(F)F)c1 | -82.8% [100 µM] (active)
O=C(Nc1ccccc1)OCC(CN1CCCCC1)OC(=O)Nc1ccccc1 (stereo not given) | 59% (inactive) and 94.1% (inactive)
CC1(C)OB(O)c2cc(-c3nc4ccc5[nH]ncc5c4c4c3CCCC4)ccc21 | 69.5% (inactive)
COc1ccc(NC(=O)c2sc3nc4c(cc3c2N)CCCC4)cc1 | 13.6% (inactive)
COc1ccc(OC2=CC(=O)c3ccc(C)nc3C2=O)cc1 | 86.2% (inactive)
CC(O)CN(CC(C)O)c1ccc2c(c1)Cc1cc([N+](=O)[O-])ccc1-2 (stereo not given) | 100% (inactive)
CC(C)NC(=O)N1C(=O)CCC1NNC(=O)c1ccc([N+](=O)[O-])cc1 (stereo not given) | 114% (inactive)
COc1ccc2c(c1)c(CC(=O)[Se]CCC#N)c(C)n2C(=O)c1ccc(Cl)cc1 | -36% (active)
